# Screening results as filed in PubChem.
# IL1B secr inh: inflammasome signaling inhibition, IL-1 beta readout; THP-1 LPS/ATP IL-1B secretion, AlphaLISA, 16 h; hits give low values; activity change, % at 57.5 µM; 4.7% of 360,000 active; in the data active means activity change below about -50%; inconclusive means mostly about -30% to -49%
#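 THP-1 cells pretreated 1 hr with compounds (up to 57.5 uM final), then stimulated with LPS (250 ng/mL final) plus ATP (1.25 mM final); secreted IL-1B measured by AlphaLISA after 16 hr, decreased signal indicating inhibition.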
# DT40 TDP1 no CPT: qHTS for Inhibitors of human tyrosyl-DNA phosphodiesterase 1 (TDP1): qHTS in cells in absence of CPT; Potency, µM (highest dose often 46.2 µM), inactives show top-dose activity change, negative = growth inhibition, most hits filed as inhibitors; 15% of 420,000 active; DT40 Tdp1-/- hTDP1 cells, no CPT, ATP luminescence, 48 h; further: potency means the concentration at half of the fitted maximal effect; nearly all actives have a fitted effect of over 55% in size
#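 DT40 Tdp1-/-;hTDP1 cells, no CPT (DMSO vehicle only), 400 cells/well; compounds pin-transferred; ≥48 hr, 37 °C; CellTiter-Glo 30 min RT dark, luminescence read.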
# HT1080 IDH1KD tx: HT-1080 IDH1 knockdown cell toxicity (counter line); 2% of 360,000 active; HT-1080 IDH1 knockdown viability, ATP luminescence, 48 h; Potency, µM (highest dose often 46.1 µM), for inactives: at the top dose activity, negative = toxicity, most hits filed as cytotoxic;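 further: potency means the concentration at half of the fitted maximal effect; 0% = DMSO wells and -100% = cell-free medium wells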
#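 In this qHTS, HT-1080 cells depleted of IDH1 are exposed for 48 h at 37 °C to compound titrations. Toxicity is scored from CellTiter-Glo luminescence, with DMSO as full viability and medium alone as none.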
# HT1080NT lethal: kills 2HG-producing HT-1080-NT fibrosarcoma cells; 1.6% of 360,000 active; Potency, µM (highest dose often 46.1 µM), inactives show at the top dose activity, negative = less viability, most hits filed as cytotoxic; HT-1080-NT fibrosarcoma viability, CellTiter-Glo ATP luminescence, 48 h;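 further: NT is the 2HG producing partner of a matched IDH1 knockdown line; potency means the concentration at half of the fitted maximal effect; 0% = DMSO-treated cells and -100% = media-only wells without cells; nearly all actives have a fitted effect of over 55% in size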
#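 Fibrosarcoma NT cells, 750 per well in 5% FBS RPMI, were exposed to compound for 48 hours. Viability: CellTiter-Glo luminescence.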
# TDP1 cell CPT: growth inhibition of DT40 Tdp1-/-;hTDP1 cells with camptothecin (screen for TDP1 inhibitors). chicken DT40 Tdp1-/-;hTDP1 cells + 20 nM CPT, ATP luminescence, 48 h. Potency, µM (highest dose often 46.2 µM), for the others: at the highest dose activity change, negative = growth inhibition, hits mostly inhibitors. 12% of 420,000 active. AID 686979; further: potency means the concentration at half of the fitted maximal effect; nearly all actives have a fitted effect of over 55% in size
#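 Cell growth measured by CellTiter-Glo luminescence after a minimum 48 h, 37 C compound exposure with 20 nM CPT in Tdp1-knockout DT40 cells stably expressing hTDP1, seeded 400/well; qHTS titration format.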
# Numbers without * were called inactive; ? = inconclusive; · = not tested or not shown. This is a sample that favours compounds with a hit; in the whole collection about 19% have one here. Unless noted, the call rests on the fitted dose curve; in most records, active means well fitted curve in the direction sought with a large enough effect; inconclusive means small, poorly fitted or top-dose-only effect, or another doubt; inactive means no such curve, though single readings can be large; an effect the other way counts as inactive or inconclusive. Unless noted, on the % scale 0 is the no-effect control and ±100 the full control effect.
SMILES,IL1B secr inh,DT40 TDP1 no CPT,HT1080 IDH1KD tx,HT1080NT lethal,TDP1 cell CPT
CCOC(=O)N1CCN(C(=O)CSCc2ccc(Br)cc2)CC1,-60.3*,?,-4.4%,-0.4%,-23.1%
COc1cccc(-c2sc3ccc(OC)cc3c2C#CCC(C)O)c1 (configuration not stated),-2.1,?,-7.4%,-4.9%,?
COc1ccc(CNC(=O)c2cccn2-c2nnc(N3CCCCC3)s2)c(OC)c1,·,23.1µM*,·,·,?
CC(C)(C)Cc1c(-c2cccc(Cl)c2)nc2ccc(Cl)cn12,-20.4,?,2.8%,12.8%,?
O=[N+]([O-])c1cccc2ccc(/C=C/c3ccc(F)cc3)nc12,5.8,?,?,-25.8%,?
O=C1NC(c2ccccc2Cl)Nc2ccccc21 (configuration not stated),63.4,18.4µM*,?,?,?
N#Cc1ccc(C(S(=O)(=O)Cc2ccccc2)S(=O)(=O)Cc2ccccc2)cc1,-57.9*,?,-9.0%,-7.9%,?
COc1ccc(/C=N/OC(=O)Nc2ccc(Cl)cc2)c(OC)c1,?,-14.0%,-14.7%,1.4%,16.0%
Cc1cccc(N2CCN(CC(O)COc3ccccc3Cl)CC2)c1 (configuration not stated),0.0,16.4µM*,-4.2%,-2.2%,?
S=C(NCCCc1cnc[nH]1)NCCCN(Cc1ccc(Cl)cc1)c1ccc(-c2ccccc2)cn1,·,-18.9%,·,·,?
COCCNC(=S)N1CCN(c2nc(-c3ccc(Cl)cc3)cs2)CC1,-20.1,?,-20.0%,?,-7.9%
Cn1cc(C(=O)Nc2ccc(C#N)cc2)c2ccccc2c1=O,-20.7,?,-11.8%,-2.2%,?
CN1CCN(c2ncnc3ccc(-c4ccccc4Cl)cc23)CC1,·,20.6µM*,·,·,16.4µM*
Cc1c(C)c2ccc(OCC(=O)NCCCn3ccnc3)cc2oc1=O,-10.0,-21.6%,2.7%,0.5%,12.4%
CCCc1cc(=O)oc2cc(C)cc(OCC(=O)Nc3ccc(S(N)(=O)=O)cc3)c12,12.8,-28.2%,-21.1%,-19.0%,-15.8%
CC(=O)Nc1ccc(/C=N/N2C(=O)NC(C)(c3ccc(OC(F)F)cc3)C2=O)cc1 (configuration not stated),102.2,?,-21.0%,-11.7%,?
Cc1onc(-c2ccccc2Cl)c1C(N)=O,0.0,-14.3%,1.6%,1.8%,1.0%
COc1ccc(-c2nc(Cn3c(SCc4ccc(F)cc4)nc4ccncc43)c(C)o2)cc1OC,-20.4,20.6µM*,?,23.1µM*,?
COc1cccc(C(=O)C(C#N)=C(SC)SC)c1,-5.3,2.31µM*,-0.2%,-7.2%,2.59µM*
CN1CCN/C1=C(/C(Cl)=C(Cl)Cl)[N+](=O)[O-],-19.2,23.1µM*,-2.7%,-1.8%,11.6µM*
O=S(=O)(c1ccc(Cl)cc1)c1nnn2c1nc(N1CCCCC1)c1sccc12,·,16.4µM*,·,·,20.6µM*
Cc1cccc(NC(=O)COC(=O)C(NC(=O)c2cccc(S(=O)(=O)N3CCOCC3)c2)C(C)C)c1 (configuration not stated),16.3,-5.0%,6.0%,0.4%,-11.5%
CCCCNC(=O)C1=C(N)C(C(=O)Nc2ccc(C)c(S(=O)(=O)N3CCCCC3)c2)SC1=Nc1ccc(C)cc1C (configuration not stated),0.0,23.1µM*,-25.5%,-13.7%,23.1µM*
Cc1ccc(C(=O)Nc2cnn(-c3ccc(C(=O)NCc4nc(-c5ccccc5)n[nH]4)cc3)c2)c(C)c1,·,1.84µM*,·,·,0.92µM*
Cc1cccc(C(=O)N2CCC(=O)N([C@H](COCc3ccccc3)Cc3ccccc3)CC2)c1,8.9,?,-14.8%,-1.1%,?
SMILES,IL1B secr inh,DT40 TDP1 no CPT,HT1080 IDH1KD tx,HT1080NT lethal,TDP1 cell CPT
CCCc1nc2oc3c(NCC(C)O)ncnc3c2c2c1CCCC2 (configuration not stated),0.0,?,-3.6%,0.1%,?
CC1CCCC(C)N1/N=C/c1ccc(O)c(O)c1 (configuration not stated),51.9,23.1µM*,1.0%,-10.7%,-16.7%
O=C1NC(c2cccc3ccccc23)Nc2ccccc21 (configuration not stated),38.6,0.92µM*,0.731µM*,1.3µM*,0.581µM*
O=C(NC1CCCCC1)c1cc([N+](=O)[O-])[nH]n1,13.8,18.4µM*,-3.8%,-12.2%,?
COc1ccc(NC(=O)c2ccc3c(=O)n4nc(Nc5cc(C)ccc5C)sc4nc3c2)cc1,·,5.8µM*,·,·,6.51µM*
CC(C)[C@@H](NC(=O)OC(C)(C)C)c1cc(C(=O)c2c(-c3ccccc3)[nH]c3ccccc23)c(N)s1,?,18.4µM*,?,?,18.4µM*
COc1ccc(OCCCC(=O)Nc2cccnc2)cc1,6.3,-27.0%,4.6%,6.9%,-9.4%
COc1ccc(CNC(=O)C2CCN(S(C)(=O)=O)CC2)c(OC)c1,0.7,2.6%,-0.9%,-5.5%,-2.8%
Nc1cccnc1Sc1cccc(Cl)c1,7.3,-15.8%,0.0%,-0.4%,-19.5%
CCOc1ccc2nc(N3C(=O)/C(=C/c4ccccc4)NC3=S)sc2c1,20.3,?,8.8%,2.2%,23.1µM*
O=C(CN1CCCC1c1cccs1)Nc1cc(S(=O)(=O)N2CCCCC2)ccc1Cl (configuration not stated),-14.7,?,?,-29.1%,16.4µM*
O=C1C(Cl)=C(NCCCO)C(=O)c2ccccc21,56.8,18.4µM*,?,?,23.1µM*
C[C@H](CO)N1C[C@H](C)[C@@H](CN(C)C)Oc2c(NC(=O)Cc3ccccc3)cccc2C1=O,52.6,-24.1%,0.6%,0.6%,?
CC(=O)/C(=C\c1ccccc1)CC(=O)O,·,5.0%,·,·,0.6%
CCc1cc2c(cc3c(=O)n(CC(=O)N4CCN(c5cccc(C)c5C)CC4)nc(CC)n32)s1,·,-24.1%,·,·,0.2%
O=C(NC1CCCc2c1cnn2-c1cc(F)cc(F)c1)c1ccccn1 (configuration not stated),-16.1,-21.0%,-17.5%,-7.9%,?
CC1(C)C/C(=N\NC(=S)Nc2ccccc2F)c2cc(O)ccc2O1,-78.6*,4.11µM*,?,?,?
CCc1ccccc1NC(=S)NCCSc1ccc(Cl)cc1,-97.6*,?,?,-18.9%,?
